SMILES strings stand for the structures. Compounds without any hit were thinned out: in the full panel of roughly 83,000, 20% have a hit.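 Plates (96-well) were seeded with cells, treated with compound at one concentration, and incubated for 48 hours before percent growth was determined.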 Unmarked numbers belong to inactive results. The source made the active and inactive calls. The calls were made as follows: active = growth percent below 10; inactive = the rest.

Test systems include DU-145 prostate; K-562 leukemia; MALME-3M melanoma; MDA-MB-231 breast; SF-268 CNS; SF-295 CNS; SF-539 CNS; UACC-257 melanoma; M14 melanoma.
Assay in all cases: NCI-60 one-dose screen, 48 h (100 = growth as untreated, 0 = no growth, -100 = all killed)
Holding throughout (conditions): 10 µM

With `C/C(=N\N=C\c1ccc(N(C)C)cc1)c1ccc2c(c1)Nc1ccccc1S2`, the growth in the test with DU-145 prostate was 62%; in the test on K-562 leukemia it was 28.2%; in the test on MALME-3M melanoma, 49.9%; in the test on MDA-MB-231 breast, 52%; in the test on SF-268 CNS, 62.8%; in the test on SF-295 CNS, 24.6%. For the same molecule, the growth with SF-539 CNS was 52.8%; with UACC-257 melanoma it was 64.9%; with M14 melanoma it was 67.7%.
With `O=C(CNc1nc(-c2ccccc2)cs1)Nc1ccc(Cl)cc1[N+](=O)[O-]`, the growth was 10.1% with DU-145 prostate; 4.23% (active) with K-562 leukemia; -70.5% (active) with MALME-3M melanoma; -66.7% (active) with MDA-MB-231 breast; -58.4% (active) in the test with SF-268 CNS; -49.7% (active) in the test on SF-295 CNS. For the same molecule, the growth with SF-539 CNS is -86.8% (active); in the test with UACC-257 melanoma, -17.2% (active); in the test on M14 melanoma, -13.1% (active).
`O=c1[nH]c2ccc(Cl)cc2cc1CSc1ccc(Nc2nccc(-c3ccc(Cl)cc3)n2)cc1`: the growth with DU-145 prostate is 4.82% (active); in the test on K-562 leukemia it was 59.3%; in the test with MALME-3M melanoma, 57.5%; in the test on MDA-MB-231 breast, 47%; in the test on SF-268 CNS, 58.5%; with SF-295 CNS, 105%. The growth with SF-539 CNS was 45.7%; in the test with UACC-257 melanoma, 96.9%; with M14 melanoma, 84.4%.
Take `O=C1CCC(N2Cc3cc(NC(=O)COc4ccccc4)ccc3C2=O)C(=O)N1` (stereo unspecified): the growth is 111% with DU-145 prostate; 93.6% with K-562 leukemia; 19.2% with MALME-3M melanoma; 25.1% with MDA-MB-231 breast; 87.3% with SF-268 CNS; 71.5% in the test on SF-295 CNS. Moreover, the growth in the test on SF-539 CNS was 78.4%; in the test on UACC-257 melanoma, 110%; in the test on M14 melanoma, 56.3%.
As for `O=C(CNc1nc(-c2ccccc2)cs1)Nc1ccc(Br)cc1`, the growth with DU-145 prostate was -92.3% (active); with K-562 leukemia it was 6.7% (active); in the test on MALME-3M melanoma, -82.4% (active); with MDA-MB-231 breast it was -92.5% (active); in the test with SF-268 CNS, -12.5% (active); with SF-295 CNS, -97.5% (active). In addition, the growth was -98.3% (active) with SF-539 CNS, -73.8% (active) with UACC-257 melanoma and -86.5% (active) with M14 melanoma.
Regarding `Cc1cc(=O)oc2cc(OCCCCOc3ccc(/C=C/C(=O)Nc4cccc(Cl)c4)cc3)ccc12`, the growth is 46.5% in the test on DU-145 prostate; 63.8% with K-562 leukemia; 29.8% with MALME-3M melanoma; 88.3% in the test on MDA-MB-231 breast; 61.4% in the test on SF-268 CNS; 78.6% in the test on SF-295 CNS. For the same molecule, the growth in the test on SF-539 CNS was 72.6%; with UACC-257 melanoma, 81.5%; in the test with M14 melanoma, 71.9%.
`N#Cc1ccc(-c2nn(-c3ccc(C(=O)O)cc3)cc2CNc2ccc(Oc3ccccc3)cc2)cc1`: the growth was 65.4% in the test with DU-145 prostate; 42.7% in the test with K-562 leukemia; 93.9% in the test with MALME-3M melanoma; 72.5% with MDA-MB-231 breast; 50.1% with SF-268 CNS; 49.3% with SF-295 CNS. Besides, the growth is 38.9% with SF-539 CNS, 56.1% with UACC-257 melanoma and 34.9% in the test on M14 melanoma.
As to `O=C(Cn1nc(-c2ccccc2)ccc1=O)NNC(=S)NC1CCCCC1`, the growth with DU-145 prostate is 117%; in the test on K-562 leukemia, 90.4%; in the test with MALME-3M melanoma, 105%; in the test with MDA-MB-231 breast, 109%; in the test with SF-268 CNS, 113%; in the test on SF-295 CNS, 101%. Further, the figures for the growth with SF-539 CNS, with UACC-257 melanoma and in the test on M14 melanoma were 97.3%, 111% and 122%, respectively.
Take `O=C(CNc1nc(-c2ccccc2)cs1)Nc1cccc(Cl)c1`: the growth was 53.5% with DU-145 prostate; 19.6% in the test on K-562 leukemia; 64.1% in the test with MALME-3M melanoma; 30.8% in the test with MDA-MB-231 breast; 30.6% in the test with SF-268 CNS; 22.4% in the test on SF-295 CNS. For the same molecule, the growth in the test with SF-539 CNS is 42.3%; in the test on UACC-257 melanoma it was 62.9%; in the test on M14 melanoma it was 34%.
With `O=C(Nc1ccc(Cl)c(C(F)(F)F)c1)c1cncc(C#Cc2cnc3ccc(N4CCOCC4)nn23)c1`, the growth was 20.6% in the test on DU-145 prostate; 13.3% in the test on K-562 leukemia; -39.8% (active) with MALME-3M melanoma; -44.6% (active) with MDA-MB-231 breast; 7.89% (active) in the test on SF-268 CNS; 5.28% (active) with SF-295 CNS. Besides, the growth in the test with SF-539 CNS was -42% (active); with UACC-257 melanoma, 6.55% (active); with M14 melanoma, 11.3%.
Consider `O=C(CNc1nc(-c2ccccc2)cs1)Nc1ccc([N+](=O)[O-])cc1`, for which the growth is 45.2% with DU-145 prostate; 9.52% (active) in the test on K-562 leukemia; -66.6% (active) in the test with MALME-3M melanoma; -13.4% (active) with MDA-MB-231 breast; 38.4% with SF-268 CNS; 26% in the test with SF-295 CNS. Further, the growth in the test on SF-539 CNS is -28.2% (active); with UACC-257 melanoma it was 39.5%; in the test on M14 melanoma, 30.2%.
With `COc1ccc(-c2cc(-c3cc(C(=O)c4ccc(Br)cc4)n4ccc(C)cc34)nc(N)c2C#N)cc1`, the growth in the test on DU-145 prostate was 75.9%; with K-562 leukemia, 92.6%; with MALME-3M melanoma it was 74.4%; in the test on MDA-MB-231 breast, 59.7%; in the test with SF-268 CNS, 93.9%; with SF-295 CNS it was 89.1%. The growth in the test with SF-539 CNS is 5.3% (active); in the test with UACC-257 melanoma, 88%; with M14 melanoma it was 64.6%.
In the case of `COC1=C[C@@]23CCC(=O)N2CCc2cc4c(cc2[C@H]3[C@H]1OC(=O)C(C)(C)O)OCO4`, the growth with DU-145 prostate is 108%; in the test with K-562 leukemia, 107%; in the test with MALME-3M melanoma it was 102%; in the test on MDA-MB-231 breast, 94.9%; with SF-268 CNS, 104%; in the test on SF-295 CNS it was 95.8%. For the same molecule, the growth was 93.6% in the test on SF-539 CNS, 104% in the test on UACC-257 melanoma and 102% with M14 melanoma.
Take `CCOP(=O)(OCC)O[C@H]1CC[C@]2(C)[C@H]3CC[C@@H]4[C@@H]([C@](C)(O)CCC=C(C)C)CC[C@@]4(C)[C@]3(C)CC[C@H]2C1(C)C`: the growth with DU-145 prostate was 41.4%; in the test on K-562 leukemia, 13%; in the test with MALME-3M melanoma, 40.3%; in the test on MDA-MB-231 breast, 13.9%; with SF-268 CNS, 45.9%; in the test with SF-295 CNS, 32.1%. In addition, the growth with SF-539 CNS is 42.7%; in the test with UACC-257 melanoma it was 9.27% (active); with M14 melanoma, 29%.

Source of the values: PubChem BioAssay (NCI).
